Screening data from PubChem.
FLuc counter = qHTS profiling assay for firefly luciferase inhibitor/activator using purifed enzyme and Km concentrations of substrates (counterscreen for miR-21 project). Potency, µM (highest dose often 57.5 µM), inactives show at the top dose activity change, negative = inhibition, hits mostly inhibitors. 6.9% of 360,000 active. AID 588342, 2011. Luciferin 4-monooxygenase (Photinus pyralis), P08659. purified FLuc, Km substrates, luminescence inhibition;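 further: plate controls were vehicle for no effect and reference inhibitor for full effect; nearly all actives have a fitted effect of over 55% in size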
Target sequence (P08659 whole entry, looked up): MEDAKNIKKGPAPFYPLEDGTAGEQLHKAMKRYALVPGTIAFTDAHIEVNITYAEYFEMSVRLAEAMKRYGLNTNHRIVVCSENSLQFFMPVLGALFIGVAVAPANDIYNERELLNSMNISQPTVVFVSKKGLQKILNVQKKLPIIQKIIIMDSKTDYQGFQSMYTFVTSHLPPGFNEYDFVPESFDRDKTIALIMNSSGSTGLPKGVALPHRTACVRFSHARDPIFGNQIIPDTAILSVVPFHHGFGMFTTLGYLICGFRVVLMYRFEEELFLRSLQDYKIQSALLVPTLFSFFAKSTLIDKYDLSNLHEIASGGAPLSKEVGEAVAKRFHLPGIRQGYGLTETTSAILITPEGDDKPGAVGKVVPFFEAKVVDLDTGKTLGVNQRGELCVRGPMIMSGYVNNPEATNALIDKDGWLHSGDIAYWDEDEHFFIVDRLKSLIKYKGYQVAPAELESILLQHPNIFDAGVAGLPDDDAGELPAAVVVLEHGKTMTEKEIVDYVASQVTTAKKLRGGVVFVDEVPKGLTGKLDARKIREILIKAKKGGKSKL
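Purified P. pyralis luciferase (10nM final) with 10uM D-luciferin and 10uM ATP (Km levels) in 50mM Tris acetate pH 7.5, 10mM Mg acetate, 0.01% Tween-20, 0.05% BSA; qHTS 6-point titration, ~60 µM downward; luminescence read.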
NPC1 prom act = qHTS Assay for NPC1 Promoter Activators. Huh7 NPC1 promoter luciferase reporter, 24 h. AID 485313, 2010. 2.4% of 320,000 active. Potency, µM (top dose mostly 9.22 µM), for the others: at the highest dose activation, usual class: activators; further: % of control where 0% means no effect; nearly all actives have a fitted effect of over 60% in size
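Huh7 reporter cells (NPC1 promoter driving luciferase) are dosed with compound for 24 h at 37 °C, 5% CO2; luciferase detection reagent is then added and luminescence measured after 10 min at ambient temperature.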
Rab9 prom act = qHTS Assay for Rab9 Promoter Activators; Huh7 Rab9 promoter-luciferase reporter, luminescence, 24 h; Potency, µM (highest dose often 9.22 µM), inactives show at the top dose activation, negative = inhibition, actives largely listed as activators; 2.8% of 320,000 active; AID 485297, 2010; further: % of control where 0% means no effect; nearly all actives have a fitted effect of over 60% in size
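Luciferase signal after 10 min detection reagent at ambient indicates Rab9 promoter upregulation; stably transfected Huh7 cells were treated 24 h with compound in DMSO at 37 °C, 5% CO2.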
SMN2 splice enh = qHTS Assay for Enhancers of SMN2 Splice Variant Expression | 2.8% of 210,000 active | HEK293 SMN2-luciferase splicing reporter, luminescence, 30-36 h | Potency, µM (titrated, usually from 46.1 µM), without a hit: at the highest dose activity change, positive = activation, most hits filed as activators; further: % of control where 0% means no effect; nearly all actives have a fitted effect of over 55% in size
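HEK293 cells carry an SMN2 […]–luciferase reporter in which exon 7 inclusion puts luciferase in frame. Cells were plated 10-12 h before compound addition, then incubated 30-36 h at 37C. ONE-Glo luminescence was read; sodium butyrate at 4.5 mM final served as control.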
ELG1 genotoxic = qHTS screen for small molecules that induce genotoxicity in human embryonic kidney (HEK293T) cells expressing luciferase-tagged ELG1. HEK293T ELG1-luciferase reporter, luminescence, 16 h. Potency, µM (top dose mostly 46 µM), for the others: top-dose activity change, positive = activation, usual class: activators. 1.3% of 330,000 active; further: % of control where 0% means no effect; nearly all actives have a fitted effect of over 60% in size
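Reporter readout depends on ELG1 protein level, which increases with genetic stress. After 16 hr compound exposure at 37 °C, luciferase activity was quantified using ONE-Glo.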
* = called active by the depositor; ? = inconclusive; · = no result given; [ ] = remark or other dose. Compounds with a hit are over-represented: about 7.4% of the library has one in this group of screens. The call rests on the fitted dose curve; in most records, active means well fitted curve in the direction sought with a large enough effect; inconclusive means small, poorly fitted or top-dose-only effect, or another doubt; inactive means no such curve, though single readings can be large; an effect the other way counts as inactive or inconclusive. Potency means the concentration at half of the fitted maximal effect.

SMILES	FLuc counter	NPC1 prom act	Rab9 prom act	SMN2 splice enh	ELG1 genotoxic
COc1ccc(/C=C2/N=C(c3cccs3)OC2=O)cc1OC(C)C	6.75µM*	2.0%	-0.2%	12.5%	-10.7%
COC(=O)c1cc(Nc2nc3ccccc3nc2NS(=O)(=O)c2ccc(C)cc2)ccc1Cl	19µM*	·	·	-1.8%	·
Cc1ccc(C(=O)Nc2nnc(SCC(=O)N3CCCc4ccccc43)s2)cc1	0.151µM*	?	0.316µM*	?	?
CC1(C)Cc2c(sc(NC(=O)c3ccccc3)c2C(=O)O)CO1	6.75µM*	?	?	?	-1.5%
CN(C)c1ccc(C(CNC(=O)c2cccc(C(F)(F)F)c2)N2CCCC2)cc1 (stereo unspecified)	-2.0%	·	·	·	·
COc1cccc(NC(=O)NC2CCCCCCC2)c1	10.7µM*	3.55µM*	?	·	?
CN(C)c1ccc(CNc2nc(-c3ccco3)nn2S(=O)(=O)c2ccc3ccccc3c2)cc1	-12.2%	·	·	·	·
COc1cccc2cc(-c3nnc(-c4ccccc4)o3)c(=O)oc12	0.213µM*	0.501µM*	0.501µM*	11.2µM*	?
C1CCC(NC(=NC2C3CC4CC(C3)CC2C4)N2CCOCC2)CC1 (stereo unspecified)	·	·	·	-10.8%	·
S=C(NCCNCc1ccccc1)NC1CCCCC1	0.0%	-1.4%	-8.0%	-5.6%	-18.5%
Nc1cccc(CCc2nc3cc4ccccc4cc3[nH]2)c1	19µM*	26.9%	1.58µM*	5.62µM*	18.4µM*
O=C(Cc1ccc(F)cc1)Nc1nnc(SCC(=O)NC2CCCC2)s1	-1.8%	-3.0%	-9.7%	3.5%	?
CCOC(=O)C1CCC(CN(Cc2ccc(Cl)cc2)S(=O)(=O)c2cccc(Cl)c2C)CC1 (stereo unspecified)	-2.2%	·	·	·	·
O=C(Nc1cccc(F)c1)N1CC[C@@]2(CCCN(C(=O)c3ccncc3)C2)C1	·	·	·	-8.4%	·
CC(=O)O[C@H]1CC[C@@]2(C)[C@@H](CC[C@H]3[C@H]2CC(=O)[C@@]2(C)[C@@H]3C[C@H]3CC(C)=CC(=O)[C@H]32)C1	·	·	·	12.5%[9.22 µM]	·
COc1cc(NC(=O)Cn2c(=O)n(C(C)C)c(=O)c3oc4ccccc4c32)cc(OC)c1	-2.4%	·	·	·	·
COc1cccc([C@@H]2Oc3ccc(OC)cc3C(=O)[C@H]2OC(=O)Nc2ccc(C)c(Br)c2)c1	·	·	·	9.0%	·
COc1ccc(NC(=O)CCn2c(=O)c3cccn3c3cccnc32)c(OC)c1	-2.0%	·	·	·	·
COc1ccc2nc(SCC(=O)C(C)(C)C)[nH]c2c1	?	2µM*	2.24µM*	·	14.6µM*
CC1Cc2cc(S(=O)(=O)CCC(=O)Nc3ccc(F)cc3)ccc2N1C(=O)C1CC1 (stereo unspecified)	0.0%	·	·	·	·
COC(=O)c1sccc1NC(=O)Nc1cccc([N+](=O)[O-])c1	6.75µM*	-1.9%	11.8%	·	6.5%
CC(C)(O)[C@H]1Cc2cc3ccc(=O)oc3cc2O1	12µM*	?	3.2%[1.84 µM]	·	?
Cc1ccc(S(=O)(=O)N(C)c2ccccc2C(=O)Nc2ccc3c(c2)OCCO3)cc1	-14.8%	0.5%	1.1%	·	-0.3%
O=C(Nc1cc(Cl)ccc1Cl)c1cc(S(=O)(=O)N2CCc3ccccc3C2)ccc1F	0.1%	·	·	·	·
CCOC(=O)C1CCCN(C(=O)c2cc(-c3ccncc3)nc3ccccc23)C1 (stereo unspecified)	-6.8%	-1.7%	-4.4%	·	-3.4%
SMILES	FLuc counter	NPC1 prom act	Rab9 prom act	SMN2 splice enh	ELG1 genotoxic
COc1ccc(C2=NN(S(C)(=O)=O)C(c3cccs3)C2)cc1OC (stereo unspecified)	16.9µM*	?	?	·	15.8%
Cc1ccc(C(=O)NCCc2csc(-c3cccc(F)c3)n2)cc1C	19µM*	·	·	·	·
N/C(=N\OCc1ccc([N+](=O)[O-])cc1)c1ccncc1	15.1µM*	?	-26.7%	15.8µM*	?
CC(=O)OC[C@@]12C(=O)[C@@H](O)[C@@H](C)[C@]3(C[C@@H](c4ccoc4)O[C@@H]3OC(C)=O)[C@H]1CCC[C@]21CO1	·	·	·	11.9%	·
O=C(O)c1ccc(S(=O)(=O)c2ccc(Sc3ccc(C(=O)O)c(C(=O)O)c3)cc2)cc1	10.7µM*	-6.6%	-7.5%	12.9%	0.0%
Cn1ccnc1SCc1ccc([N+](=O)[O-])cc1	-4.3%	1.1%	0.8%	5.4%	0.2%
